Reference: PubChem BioAssay (EPA / NIEHS)
Inconclusive results are not listed. Activity calls are given as the source filed them. The calls were made as follows, unless noted: active = hit-call score of the fitted dose curve at least 0.9, where 1 is the maximum; inactive = score below 0.9.

Tests used:
[1] = ACEA_ER_80hr: ACEA Biosciences xCELLigence Real-Time Cell Analysis on Estrogen Receptor Agonism for Proliferation (AID 2282667; active = hit-call score of the fitted dose curve at least 0.9, where 1 is the maximum); conditions: T47D proliferation, impedance (xCELLigence), 80 h
Summary of the method: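 Cell-growth kinetics were measured by impedance in T47D cells treated continuously with compound (top 100 uM final, 1:4 steps, 8 points). Activity at 80 h was scored as signal gain over the DMSO baseline.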

[2] = ATG_CRE_CIS: Attagene CIS-FACTORIAL HepG2 Assay for human cAMP Responsive Element (CRE) binding protein 3 (AID 2282926); conditions: HepG2 CRE cis-reporter, Attagene multiplexed mRNA; actives raise or lower the signal
Summary of the method: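 Cells carrying cis-regulated reporter constructs respond through their own endogenous factors. After 24 h treatment, RNA is reverse-transcribed, amplified, labelled and sized by capillary electrophoresis; up- and down-regulation are both scored against vehicle.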

[3] = biological target: CCAAT/enhancer-binding protein beta (Homo sapiens) (UniProt P17676); test: ATG_C_EBP_CIS: Attagene CIS-FACTORIAL HepG2 Assay for human CCAAT/Enhancer Binding Protein (C/EBP) beta (AID 2282927); conditions: HepG2 Attagene cis-factorial transcription factor reporter; actives raise or lower the signal
Sequence of CCAAT/enhancer-binding protein beta (Homo sapiens) (P17676 whole entry, looked up): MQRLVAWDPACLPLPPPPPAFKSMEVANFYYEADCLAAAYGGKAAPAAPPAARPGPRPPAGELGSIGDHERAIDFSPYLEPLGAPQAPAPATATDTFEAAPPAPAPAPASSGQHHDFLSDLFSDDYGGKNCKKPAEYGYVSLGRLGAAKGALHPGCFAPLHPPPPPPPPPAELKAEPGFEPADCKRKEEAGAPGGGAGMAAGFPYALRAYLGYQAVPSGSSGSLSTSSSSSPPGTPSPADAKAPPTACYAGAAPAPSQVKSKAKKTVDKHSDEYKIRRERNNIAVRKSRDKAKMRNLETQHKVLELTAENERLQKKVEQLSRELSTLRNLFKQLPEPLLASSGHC
Summary of the method: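 Following a 24 h incubation with test chemical, transfected HepG2 cells yielded RNA whose reporter transcripts were quantified by RT-PCR and fluorescent capillary electrophoresis, with DMSO serving as baseline for bidirectional fitting.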

[4] = ATG_CMV_CIS: Attagene CIS-FACTORIAL HepG2 Assay for human CMV (Internal Marker) (AID 2282928); conditions: HepG2 CMV promoter reporter, transcription factor profiling; actives raise or lower the signal;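 also: endpoint acts as a background internal control marker rather than a target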
Summary of the method: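 Bidirectional fits against DMSO are applied to reporter mRNA, read by RT-PCR with capillary electrophoresis, from HepG2 cells exposed 24 h. The endpoint serves as an internal CMV background marker within the cis-factorial reporter panel.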

[5] = ATG_DR4_LXR_CIS: Attagene CIS-FACTORIAL HepG2 Assay for human Liver X Receptor (LXR), DR4 submotif (AID 2282929); conditions: HepG2 Attagene DR4 cis-reporter, mRNA transcription; actives raise or lower the signal
Summary of the method: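 Total RNA from 24 h-treated, MRTU-transfected HepG2 cells underwent reverse transcription, PCR, fluorescent primer extension and restriction digestion before capillary electrophoresis. Both increases and decreases in reporter signal were fitted against DMSO.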

[6] = biological target: Aryl hydrocarbon receptor (Homo sapiens) (UniProt P35869); test: ATG_Ahr_CIS: Attagene CIS-FACTORIAL HepG2 Assay for human Aryl Hydrocarbon Receptor (Ahr) (AID 2282930); conditions: HepG2 AhR cis-factorial reporter transcription; actives raise or lower the signal
Sequence of Aryl hydrocarbon receptor (Homo sapiens) (P35869 whole entry, looked up): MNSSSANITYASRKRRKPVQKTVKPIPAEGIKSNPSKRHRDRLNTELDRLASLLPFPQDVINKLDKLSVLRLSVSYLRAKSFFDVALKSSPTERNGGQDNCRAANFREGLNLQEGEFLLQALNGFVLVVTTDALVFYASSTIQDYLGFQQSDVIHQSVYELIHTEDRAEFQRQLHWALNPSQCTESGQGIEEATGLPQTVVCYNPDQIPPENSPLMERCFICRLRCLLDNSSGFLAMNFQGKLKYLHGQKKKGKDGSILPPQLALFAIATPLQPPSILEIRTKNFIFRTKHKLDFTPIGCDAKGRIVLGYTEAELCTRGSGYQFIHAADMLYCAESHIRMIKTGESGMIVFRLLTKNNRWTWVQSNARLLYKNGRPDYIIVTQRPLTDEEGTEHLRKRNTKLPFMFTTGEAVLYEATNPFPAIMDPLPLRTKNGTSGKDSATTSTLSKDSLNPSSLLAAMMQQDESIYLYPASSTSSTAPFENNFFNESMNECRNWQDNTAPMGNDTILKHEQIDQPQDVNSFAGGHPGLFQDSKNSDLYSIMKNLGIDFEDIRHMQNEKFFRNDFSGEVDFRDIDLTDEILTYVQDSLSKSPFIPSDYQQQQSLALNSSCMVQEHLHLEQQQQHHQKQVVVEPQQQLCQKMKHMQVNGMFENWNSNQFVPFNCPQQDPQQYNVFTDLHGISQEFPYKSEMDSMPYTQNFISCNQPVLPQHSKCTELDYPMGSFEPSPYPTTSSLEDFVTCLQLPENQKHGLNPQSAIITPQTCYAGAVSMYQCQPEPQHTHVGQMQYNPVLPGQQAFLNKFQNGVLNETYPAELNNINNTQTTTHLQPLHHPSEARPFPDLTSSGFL
Summary of the method: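 Values derive from bidirectional fitting against DMSO negative control. Underlying signal: cis-element reporter mRNA in transiently transfected HepG2, harvested 24 h post-dose and measured by RT-PCR plus capillary electrophoresis.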

[7] = ATG_AP_1_CIS: Attagene CIS-FACTORIAL HepG2 Assay for human Activator Protein 1 (AP-1) (AID 2282931); conditions: HepG2 Attagene cis-factorial AP-1 reporter mRNA; actives raise or lower the signal
Summary of the method: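 HepG2, transient cis-reporter transfection; 24 h; readout RT-PCR/CE fluorescence; DMSO baseline, gain and loss fitted.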

[8] = ATG_AP_2_CIS: Attagene CIS-FACTORIAL HepG2 Assay for human Activator Protein 2 (AP-2) (AID 2282932); conditions: HepG2 AP-2 cis-reporter, Attagene transcription factor profiling; actives raise or lower the signal
Summary of the method: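 Assay in transfected HepG2 with promoter-regulated reporters, 24 h incubation after dosing. Signal is reporter mRNA fluorescence (RT-PCR, capillary electrophoresis), analysed for both increases and decreases relative to DMSO controls.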

[9] = ATG_BRE_CIS: Attagene CIS-FACTORIAL HepG2 Assay for human Bone Morphogenetic Protein (BMP) Response Element (BRE) (AID 2282933); conditions: HepG2 BMP response element reporter, Attagene transcription factor profiling; actives raise or lower the signal
Summary of the method: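 HepG2 cells transiently transfected with multiplexed cis-element reporter units were dosed with chemical for 24 h. Reporter mRNA was measured by RT-PCR with fluorescent labelling, HpaI digestion and capillary electrophoresis; bidirectional fitting relative to DMSO.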

[10] = biological target: Retinoic acid receptor alpha (Homo sapiens) (UniProt P10276); test: ATG_DR5_RAR_CIS: Attagene CIS-FACTORIAL HepG2 Assay for human Retinoic Acid Receptor Alpha (RARE), DR5 submotif (AID 2282934); conditions: HepG2 Attagene cis-factorial RARE DR5 reporter, mRNA; actives raise or lower the signal;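 as to AC50: reporter responds to endogenous RAR alpha beta and gamma in HepG2 not RARA alone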
Sequence of Retinoic acid receptor alpha (Homo sapiens) (P10276 whole entry, looked up): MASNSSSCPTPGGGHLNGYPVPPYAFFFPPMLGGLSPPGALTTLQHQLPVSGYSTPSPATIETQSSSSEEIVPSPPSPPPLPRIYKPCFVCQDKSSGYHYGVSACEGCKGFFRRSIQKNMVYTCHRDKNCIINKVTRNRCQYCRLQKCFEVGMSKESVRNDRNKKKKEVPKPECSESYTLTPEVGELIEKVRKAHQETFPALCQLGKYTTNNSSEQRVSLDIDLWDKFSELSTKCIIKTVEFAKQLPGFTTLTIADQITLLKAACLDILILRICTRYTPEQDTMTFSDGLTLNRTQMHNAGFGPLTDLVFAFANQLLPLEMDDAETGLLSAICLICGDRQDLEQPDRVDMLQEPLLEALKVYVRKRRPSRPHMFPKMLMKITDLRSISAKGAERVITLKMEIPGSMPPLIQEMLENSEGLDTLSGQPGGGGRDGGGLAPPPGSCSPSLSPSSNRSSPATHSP
Summary of the method: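 Endpoint fitted in both directions relative to DMSO as negative control. It reflects DR5 cis-element reporter mRNA induction in transiently transfected HepG2 cells, measured 24 h after dosing through RT-PCR and fluorescent capillary electrophoresis.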

[11] = biological target: Transcription factor E2F1 (Homo sapiens) (UniProt Q01094); test: ATG_E2F_CIS: Attagene CIS-FACTORIAL HepG2 Assay for human E2F Transcription Factor 1 (AID 2282935); conditions: HepG2 Attagene cis-reporter, E2F reporter RNA transcripts; actives raise or lower the signal
Sequence of Transcription factor E2F1 (Homo sapiens) (Q01094 whole entry, looked up): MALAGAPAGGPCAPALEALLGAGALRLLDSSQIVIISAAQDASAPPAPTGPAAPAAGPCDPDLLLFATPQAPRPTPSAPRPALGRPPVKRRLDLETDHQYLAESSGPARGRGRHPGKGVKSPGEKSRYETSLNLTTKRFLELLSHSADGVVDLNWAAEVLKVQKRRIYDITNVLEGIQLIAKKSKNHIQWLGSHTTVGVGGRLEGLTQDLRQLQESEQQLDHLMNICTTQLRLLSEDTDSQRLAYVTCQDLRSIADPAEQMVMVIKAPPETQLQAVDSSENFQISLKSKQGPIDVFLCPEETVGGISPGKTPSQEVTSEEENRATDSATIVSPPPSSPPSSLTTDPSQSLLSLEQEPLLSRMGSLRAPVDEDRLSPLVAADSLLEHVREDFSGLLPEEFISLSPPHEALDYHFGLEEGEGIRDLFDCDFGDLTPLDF
Summary of the method: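 In this cis-factorial format, endogenous factor activity drives transfected reporters in HepG2; transcripts collected at 24 h are quantified by fluorescence after RT-PCR and capillary separation.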

[12] = ATG_E_Box_CIS: Attagene CIS-FACTORIAL HepG2 Assay for human Enhancer Box (E-box) (AID 2282936); conditions: HepG2 E-box cis-reporter transcription, actives raise or lower the signal
Summary of the method: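 Measured 24 h post-dosing in HepG2 cells transfected with multiple cis-regulated reporter units, signal being reporter mRNA induction detected by fluorescent RT-PCR with capillary electrophoresis; gain or loss fitted against DMSO.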

[13] = ATG_M_61_CIS: Attagene CIS-FACTORIAL HepG2 Assay for M61 Transcription Factor (Internal Marker) (AID 2282937); conditions: HepG2 Attagene CIS-FACTORIAL M61 internal marker reporter; actives raise or lower the signal
Summary of the method: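 Transfect HepG2 with MRTUs; dose 24 h; isolate RNA; reverse-transcribe with DNase I treatment; PCR-amplify, FAM-label and cut with HpaI for 2 h at 37 C; resolve by CE. Bidirectional fitting against DMSO.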

[14] = ATG_EGR_CIS: Attagene CIS-FACTORIAL HepG2 Assay for human Early Growth Response 1 (EGR1) (AID 2282938); conditions: HepG2 Attagene CIS-FACTORIAL EGR reporter mRNA; actives raise or lower the signal
Summary of the method: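 After a 24 h treatment of transiently transfected HepG2 cells, total RNA was reverse-transcribed and reporter sequences PCR-amplified, labelled and run on capillary electrophoresis. Reporters sit under cis-regulatory promoters sensing endogenous factors.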

[15] = ATG_M_19_CIS: Attagene CIS-FACTORIAL HepG2 Assay for M19 Transcription Factor (Internal Marker) (AID 2282939); conditions: HepG2 Attagene CIS-FACTORIAL M19 internal marker reporter; actives raise or lower the signal
Summary of the method: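 HepG2 cells transiently transfected with cis-regulated multiple reporter transcription units were dosed for 24 h; reporter mRNA was quantified by RT-PCR, 6-FAM primer-extension labelling, HpaI digestion and capillary electrophoresis, with bidirectional fitting against DMSO baseline.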

[16] = ATG_ERE_CIS: Attagene CIS-FACTORIAL HepG2 Assay for Estrogen Response Element (ERE) (AID 2282940); conditions: HepG2 ERE cis-reporter, Attagene RNA transcript; actives raise or lower the signal
Summary of the method: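 HepG2 cells transiently transfected with cis-promoter-driven multiplexed reporter transcription units report endogenous TF activity. After 24 h compound exposure, reporter mRNA is quantified by RT-PCR with capillary electrophoresis fluorescence; bidirectional fitting versus DMSO baseline.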

[17] = ATG_Ets_CIS: Attagene CIS-FACTORIAL HepG2 Assay for human Erythroblast Transformation Specific (ETS) (AID 2282941); conditions: HepG2 ETS cis-reporter transcription, actives raise or lower the signal
Summary of the method: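 Endogenous transcription factor activity read as reporter mRNA via RT-PCR and capillary electrophoresis, with gain or loss fitted bidirectionally against DMSO. Human HepG2 liver cells, transiently transfected CIS reporter constructs, 24 h exposure.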

[18] = biological target: Hepatocyte nuclear factor 3-beta (Homo sapiens) (UniProt Q9Y261); test: ATG_FoxA2_CIS: Attagene CIS-FACTORIAL HepG2 Assay for human Forkhead box A2 (FOXA2) (AID 2282942); conditions: HepG2 cis-reporter transcription factor activity, 24 h; actives raise or lower the signal
Sequence of Hepatocyte nuclear factor 3-beta (Homo sapiens) (Q9Y261 whole entry, looked up): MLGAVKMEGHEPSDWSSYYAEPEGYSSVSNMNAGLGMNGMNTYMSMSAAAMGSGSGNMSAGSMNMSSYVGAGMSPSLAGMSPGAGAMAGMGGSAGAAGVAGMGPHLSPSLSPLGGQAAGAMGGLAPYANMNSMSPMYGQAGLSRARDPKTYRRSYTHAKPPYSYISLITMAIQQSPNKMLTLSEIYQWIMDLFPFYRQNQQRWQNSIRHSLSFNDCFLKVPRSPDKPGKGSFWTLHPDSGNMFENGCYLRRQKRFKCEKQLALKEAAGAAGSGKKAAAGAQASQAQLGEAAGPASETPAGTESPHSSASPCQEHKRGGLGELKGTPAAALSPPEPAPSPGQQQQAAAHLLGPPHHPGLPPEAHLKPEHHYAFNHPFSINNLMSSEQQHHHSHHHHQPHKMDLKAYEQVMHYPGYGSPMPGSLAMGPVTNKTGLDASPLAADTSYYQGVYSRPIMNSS
Summary of the method: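 24 h dosing of HepG2 bearing cis-reporter constructs; mRNA readout by RT-PCR/CE fluorescence; bidirectional fit, DMSO baseline.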

[19] = ATG_FoxO_CIS: Attagene CIS-FACTORIAL HepG2 Assay for human Forkhead box O (FoxO) (AID 2282943); conditions: HepG2 Attagene cis-reporter, FoxO element, mRNA; actives raise or lower the signal
Summary of the method: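 Values reflect reporter mRNA induction or loss in HepG2 cells 24 h post-dosing, fitted bidirectionally with DMSO as negative control and baseline. Detection used RT-PCR and fluorescence capillary electrophoresis.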

[20] = ATG_GATA_CIS: Attagene CIS-FACTORIAL HepG2 Assay for human GATA Binding Protein (AID 2282944); conditions: HepG2 GATA cis-element reporter, Attagene multiplex mRNA; actives raise or lower the signal
Summary of the method: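 HepG2 cells transiently transfected with multiplexed cis-element reporter units reflecting endogenous transcription factor activity; reporter mRNA measured after 24 h dosing by RT-PCR, 6-FAM labeling, HpaI digestion and capillary electrophoresis. Bidirectional fitting versus DMSO baseline.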

## CCCCCCCCCCCCCC(=O)OC(C)C
[1]
  outcome: inactive
[2]
  outcome: inactive
[3]
  outcome: inactive
[4]
  outcome: inactive
[5]
  outcome: inactive
[6]
  outcome: inactive
[7]
  outcome: inactive
[8]
  outcome: inactive
[9]
  outcome: inactive
[10]
  outcome: inactive
[11]
  outcome: inactive
[12]
  outcome: inactive
[13]
  outcome: inactive
[14]
  outcome: inactive
[15]
  outcome: inactive
[16]
  outcome: inactive
[17]
  outcome: inactive
[18]
  outcome: inactive
[19]
  outcome: inactive
[20]
  outcome: inactive

## CC(C)c1cccc(C(C)C)c1N
[1]
  outcome: inactive
[2]
  outcome: inactive
[3]
  outcome: inactive
[4]
  outcome: inactive
[5]
  outcome: inactive
[6]
  outcome: inactive
[7]
  outcome: inactive
[8]
  outcome: inactive
[9]
  outcome: inactive
[10]
  outcome: inactive
[11]
  outcome: inactive
[12]
  outcome: inactive
[13]
  outcome: inactive
[14]
  outcome: inactive
[15]
  outcome: inactive
[16]
  outcome: inactive
[17]
  outcome: inactive
[18]
  outcome: inactive
[19]
  outcome: inactive
[20]
  outcome: inactive

## CC(C)c1cc(C(C)C)cc(C(C)C)c1
[1]
  outcome: inactive
[2]
  outcome: inactive
[3]
  AC50: 182 µM (active)
[4]
  AC50: 36 µM (active)
[5]
  AC50: 25.9 µM (active)
[6]
  outcome: inactive
[7]
  AC50: 125 µM (active)
[8]
  AC50: 180 µM (active)
[9]
  outcome: inactive
[10]
  AC50: 59.5 µM (active)
[11]
  outcome: inactive
[12]
  AC50: 23.7 µM (active)
[13]
  outcome: inactive
[14]
  outcome: inactive
[15]
  outcome: inactive
[16]
  AC50: 168 µM (active)
[17]
  AC50: 169 µM (active)
[18]
  AC50: 160 µM (active)
[19]
  outcome: inactive
[20]
  AC50: 178 µM (active)

## C=C[Si](OCCOC)(OCCOC)OCCOC
[1]
  outcome: inactive
[2]
  outcome: inactive
[3]
  outcome: inactive
[4]
  outcome: inactive
[5]
  outcome: inactive
[6]
  outcome: inactive
[7]
  outcome: inactive
[8]
  outcome: inactive
[9]
  outcome: inactive
[10]
  outcome: inactive
[11]
  outcome: inactive
[12]
  outcome: inactive
[13]
  outcome: inactive
[14]
  outcome: inactive
[15]
  outcome: inactive
[16]
  outcome: inactive
[17]
  outcome: inactive
[18]
  outcome: inactive
[19]
  outcome: inactive
[20]
  outcome: inactive

## C=CC(=O)OCC(C)OCC(C)OCC(C)OC(=O)C=C (stereo not given)
[1]
  outcome: inactive
[2]
  outcome: inactive
[3]
  outcome: inactive
[4]
  AC50: 77.1 µM (active)
[5]
  AC50: 68.8 µM (active)
[6]
  outcome: inactive
[7]
  AC50: 73.4 µM (active)
[8]
  outcome: inactive
[9]
  outcome: inactive
[10]
  outcome: inactive
[11]
  outcome: inactive
[12]
  AC50: 68.6 µM (active)
[13]
  outcome: inactive
[14]
  AC50: 79.7 µM (active)
[15]
  outcome: inactive
[16]
  outcome: inactive
[17]
  AC50: 60.1 µM (active)
[18]
  outcome: inactive
[19]
  AC50: 100 µM (active)
[20]
  outcome: inactive

## Nc1ccc(Cl)c(N)c1
[1]
  outcome: inactive
[2]
  outcome: inactive
[3]
  outcome: inactive
[4]
  outcome: inactive
[5]
  outcome: inactive
[6]
  AC50: 6.09 µM (active)
[7]
  outcome: inactive
[8]
  outcome: inactive
[9]
  outcome: inactive
[10]
  outcome: inactive
[11]
  outcome: inactive
[12]
  outcome: inactive
[13]
  outcome: inactive
[14]
  outcome: inactive
[15]
  outcome: inactive
[16]
  outcome: inactive
[17]
  outcome: inactive
[18]
  outcome: inactive
[19]
  outcome: inactive
[20]
  outcome: inactive

## CC1=CC(C)C(C=O)CC1 (stereo not given)
[1]
  outcome: inactive
[2]
  outcome: inactive
[3]
  outcome: inactive
[4]
  outcome: inactive
[5]
  outcome: inactive
[6]
  AC50: 8.87 µM (active)
[7]
  outcome: inactive
[8]
  outcome: inactive
[9]
  outcome: inactive
[10]
  outcome: inactive
[11]
  outcome: inactive
[12]
  outcome: inactive
[13]
  outcome: inactive
[14]
  outcome: inactive
[15]
  outcome: inactive
[16]
  AC50: 27.2 µM (active)
[17]
  outcome: inactive
[18]
  outcome: inactive
[19]
  outcome: inactive
[20]
  outcome: inactive
